# Measurements: the supplement of paper PMC6555819
# Legend:
# Test in all cases: PBM binding z-score (relative to random genomic background probes); higher = stronger binding; sequences stand for … in GC…GCGATTGACAGCGTAGAATGAAGG
# [1] = test system: FXR:RXRa (NR concentration 270 nM, RXRa partner concentration 90 nM)
# How it was run: (§1)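 For binding z-scores, the reference was random background probes on custom Agilent 4×180K protein-binding microarrays. These arrays were incubated 1 h with ligand-free nuclear receptor dimers in PBS pH 7.4, 2% milk, 0.02% Triton X-100, 1 mM DTT, 0.2 mg/mL BSA and 0.4 mg/ml salmon testes DNA. Fluorescence was scanned after antibody detection of each partner (one per run) and regression-normalized.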
# [2] = test system: LXRa:RXRa (NR concentration 270 nM, RXRa partner concentration 90 nM)
# How it was run: as §1
# [3] = test system: LXRa homodimer (NR concentration 270 nM)
# How it was run: as §1
# [4] = test system: LXRb:RXRa (NR concentration 270 nM, RXRa partner concentration 90 nM)
# How it was run: as §1
# [5] = test system: LXRb homodimer (NR concentration 270 nM)
# How it was run: as §1
# [6] = test system: PPARa:RXRa (NR concentration 270 nM, RXRa partner concentration 90 nM)
# How it was run: as §1
# [7] = test system: PPARg:RXRa (NR concentration 180 nM, RXRa partner concentration 90 nM)
# How it was run: as §1
# [8] = test system: PPARg:RXRa 270nM:90nM, anti-RXR (NR concentration 270 nM, RXRa partner concentration 90 nM)
# How it was run: as §1
# [9] = test system: PPARg:RXRa 30nM:10nM, anti-RXR (NR concentration 30 nM, RXRa partner concentration 10 nM)
# How it was run: as §1
# [10] = test system: PPARg:RXRa 90nM:30nM, anti-RXR (NR concentration 90 nM, RXRa partner concentration 30 nM)
# How it was run: as §1
Sequence,PBM binding z-score [1],PBM binding z-score [2],PBM binding z-score [3],PBM binding z-score [4],PBM binding z-score [5],PBM binding z-score [6],PBM binding z-score [7],PBM binding z-score [8],PBM binding z-score [9],PBM binding z-score [10]
ACTAGCAGGCCAAGTTAGGGTCACTCAAACAAAG,1.87,1.73,-0.142,2.55,-0.86,3.36,0.753,1.38,-0.00931,1.07
CTACCAAGGTGAACAAGGTCGTTGAATACTATTC,1.52,1.23,0.0934,1.87,-0.659,2.68,1.19,1.39,0.333,0.702
GCACGGAGGACAAGGTCAGAGCTTTGTCCGTAGA,1.87,1.26,-0.362,1.23,-0.916,2.15,0.53,1.2,-0.394,0.459
CATTACGGGTCACTCCAGGTTATAGCATCGGAGT,5.62,7.54,4.42,5.55,1.54,4.96,4.53,4.77,1.56,3.53
AGAACGAGGGCAATGAGTTGATTGCACGGGTGGC,0.165,0.157,-0.593,-0.398,-0.715,1.23,1.15,0.624,-0.179,0.252
CCTACTGGGCCAAAAAGGTCATTGGTGCCGATAA,3.94,4.46,3.31,4.08,0.197,4.67,3.1,4.12,1.19,3.34
GCTGCTAGGTCAGGTTGGTCAGCAAACGGGTACG,1.13,0.793,-0.389,0.519,-0.114,1.52,0.5,0.829,-0.344,0.0879
TTACCAAGGTGAGCTGATGTCGTTGATCCAACTC,0.178,-0.111,-0.671,-0.252,-0.971,0.344,0.146,0.25,0.147,0.11
CCGACTGGGGCAAGGTGACCATAACGCACAGCCA,-0.279,-0.424,-0.369,-0.293,-1.35,0.808,1.99,1.81,-0.0516,0.949
TCTCGGAGGACACGAAGGGTCAGAGCTCGACATC,1.35,1.66,-0.0975,1.19,-1.38,2.06,0.488,1.25,1.85,1.44
TCAGACAGGTGAAGGTAACTTAGGTACGCAGTCG,1.16,2.01,-0.079,1.41,-0.0603,1.46,0.846,2.45,4.08,3.11
CAAACTAGGTCAAAGCTCAAAGTCGAGCCAACCA,4.62,3.4,0.633,2.4,0.592,5.71,10.2,8.74,9.03,9.54
GCTAGCAGGCCATTTGGGTCGCTCAATGACGGGC,-0.655,-0.842,-0.846,-1.04,-1.24,-0.407,-0.08,-0.417,-0.944,-0.61
TTTAGTTGGTCACGGAGGTCACACACGACGGGTA,3.66,3.83,3.02,3.45,1.48,4.21,4.64,4.76,2.06,3.63
GTACCAAGGTGGATAGGTCGTTGATGAGTAGGCG,-0.366,-0.16,-0.154,-0.255,-0.708,0.372,0.422,0.293,-0.451,0.026
TCTTGTAGATCAATAGAGGTTCAGAAAGTGCGCT,0.408,0.78,-0.0503,0.293,-0.193,0.663,-0.13,1.35,2.81,2.47
ACACCAAGGTGATCGTGAGGTCGTTGATACTAAC,1.59,1.28,0.495,1.38,-0.254,1.62,0.514,0.34,-0.275,0.0177
TCTCGGAGCACACGAAAGGTCAGAGCTCGACATC,1.92,3.07,1.44,2.84,-0.493,3.39,0.926,1.94,1.5,1.49
AGAATTAGGTTATTAAGATCAGGGAATTGCGGTC,0.488,0.607,0.495,0.404,0.244,1.87,1.99,2.31,1.74,1.58
GCTCGGAGGACCAGGTCAGAGCTTTGTCCGTAGA,0.0133,-0.0636,-0.562,-0.241,-1.47,0.776,-0.725,-0.204,-1.11,-0.616
CCTAGCACGCCAATCTGGGTCACTCAAGGCTTGA,0.513,0.503,-0.0137,0.788,-0.333,2.88,1.61,2.16,-0.246,1.13
CCGACTGGGGCACAGGTTACCATACTCAGTACGA,0.0382,0.072,-0.0129,0.247,-0.88,2.71,6.11,5.67,4.13,6.28
CGTCCAAGGTCAGAGAGGTTAGTGAATGCCGAGT,5.32,3.46,0.378,2.89,-0.248,4.18,2.47,2.56,0.275,1.48
CCGACTGGGGCCTAAGGTTACCATAAGCCAGCCC,0.328,1.58,-0.169,0.716,-1.28,1.26,0.941,2.51,0.0484,1.11
CGTCCAAGGTGAAGGTCAGTGAAAGAGACTCGAA,1.84,1.4,-0.233,1.25,-0.872,3.04,2.5,2.81,0.634,1.96
